In PubChem BioAssay (Tox21) one finds Potency and outcome data, which are given here for seven molecules.

Several values for one entry are separate records, joined by “and”; a condition that tells them apart may be missing. Equal entries are not always repeated. Values without a mark were called inactive. Inconclusive results are not listed. Activity calls are given as the source filed them. Unless noted, calls follow the shape of the dose curve; as a rule, active = well fitted curve in the direction sought with a large enough effect in the repeat runs; inconclusive = weak or mixed curves; inactive = no such curve, though single readings can be large; an effect the other way counts as inactive or inconclusive.

A short description of assay [1]: qHTS assay for small molecule agonists of the p53 signaling pathway (AID 651631; calls by dose curve; also: potency is read from the fitted curve at half-maximal effect; nearly all actives have a fitted effect of over 15% in size). Put shortly: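 Beta-lactamase reporter activity under p53 response elements was quantified in HCT-116 cells by FRET fluorescence, following 16 h incubation with test compounds at 37 °C and 2 h substrate development at room temperature.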
Assay [2] in a line: qHTS assay for small molecules that induce genotoxicity in human embryonic kidney cells expressing luciferase-tagged ATAD5 (AID 651632). Also: nearly all actives have a fitted effect of over 15% in size. Put shortly: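 DMSO vehicle served as the control. HEK293T reporter cells, 16 hr at 37C, then 30 min Amplite at room temperature; ATAD5 induction is measured as luciferase activity.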
For orientation: Quantitative high-throughput screening tests each substance at several concentrations.

Assay [3] can be described thus: qHTS assay for small molecule agonists of the p53 signaling pathway - cell viability (AID 651633; calls by dose curve; also: potency is read from the fitted curve at half-maximal effect; nearly all actives have a fitted effect of over 30% in size). Put shortly:
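p53RE-bla cells were treated with compound for 16 hours at 37 C. Cytotoxicity was then measured as CellTiter-Glo luminescence after 30 min at room temperature.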

The nature of assay [4]: qHTS assay for small molecules that induce genotoxicity in human embryonic kidney cells expressing luciferase-tagged ATAD5 - cell viability (AID 651634; calls by dose curve; also: nearly all actives have a fitted effect of over 25% in size; also: potency is read from the fitted curve at half-maximal effect). A digest of the protocol:
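Here HEK293T cells with the ATAD5 luciferase reporter are incubated with test compounds for 15.5 hr, and cytotoxicity is then gauged by measuring protease activity in live cells using fluorescence.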

A short description of assay [5]: qHTS assay for small molecule disruptors of the mitochondrial membrane potential (AID 720635). Also: potency is read from the fitted curve at half-maximal effect. Put shortly:
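HepG2 cells exposed to compound 1 hr at 37C, then Mito-MPS dye 30 min. Ratio read of aggregate (540/590 nm) versus monomer (490/535 nm) fluorescence.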

Assay [6] in a line: qHTS assay to test for compound auto fluorescence at 590 nm (red) in HepG2 cells (AID 720674). A digest of the protocol:
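Seeding: 2,000 HepG2 cells/well, MEM/10% FBS, overnight 37 C. Dosing: compound vs DMSO. Incubation: 1 hr, 37 C, 5% CO2. Read: fluorescence 540 ex/590 em, Rose Bengal sodium as red reference.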

The nature of assay [7]: qHTS assay to test for compound auto fluorescence at 535 nm (green) in HepG2 cells (AID 720675).
Assay [8] is described as follows: qHTS assay to test for compound auto fluorescence at 460 nm (blue) in HEK293 cells (AID 720678). A digest of the protocol: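 Measured: blue fluorescence (Ex 405/Em 460 nm) of compound-treated HEK293 cells, incubated overnight at 37C with 5% CO2 and scaled to triamterene equivalents.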
Assay [9] is described as follows: qHTS assay to test for compound auto fluorescence at 535 nm (green) in HEK293 cells (AID 720680).
Assay [10] in a line: qHTS assay to test for compound auto fluorescence at 460 nm (blue) in HEK293 cell free culture (AID 720681). Put shortly: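 Compounds were added to cell-free DMEM with 10% FBS and fluorescence read directly. The blue channel used 405 nm excitation and 460 nm emission, with triamterene as the reference fluorophore.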
The nature of assay [11]: qHTS assay to test for compound auto fluorescence at 535 nm (green) in HEK293 cell free culture (AID 720682). A digest of the protocol:
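Each library compound, or DMSO control, is added by pintool to medium alone, comprising DMEM and 10% FBS. Emission at 535 nm following 485 nm excitation is quantified against fluorescein.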

A short description of assay [12]: qHTS assay to test for compound auto fluorescence at 590 nm (red) in HEK293 cell free culture (AID 720683). A digest of the protocol: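 Cell-free wells of DMEM with 10% FBS received compound, and intrinsic fluorescence was read at excitation/emission 540/590 nm. Values expressed as equivalence to Rose Bengal sodium.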
The nature of assay [13]: qHTS assay to test for compound auto fluorescence at 590 nm (red) in HepG2 cell free culture (AID 720684). Put shortly: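 Rose Bengal sodium served as the reference for red signal. Test compounds were dispensed into serum-containing MEM (10% FBS) without cells, and plates were read at 540/590 nm.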
Assay [14] can be described thus: qHTS assay to test for compound auto fluorescence at 460 nm (blue) in HepG2 cell free culture (AID 720685). A digest of the protocol: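 Cell-free plates of MEM plus 10% FBS received 23 nL compound or DMSO vehicle; blue-channel (405/460 nm) intensity scored against triamterene as reference fluorophore.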
A short description of assay [15]: qHTS assay to test for compound auto fluorescence at 535 nm (green) in HepG2 cell free culture (AID 720686).
Assay [16] can be described thus: qHTS assay to test for compound auto fluorescence at 460 nm (blue) in HepG2 cells (AID 720687). Put shortly:
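HepG2 cells in MEM with 10% FBS, attached overnight at 37 C, were exposed to compound or DMSO for 1 hr at 37 C, 5% CO2. Blue fluorescence was read at 405/460 nm, with triamterene as reference fluorophore.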

In assay [17] the target is Glucocorticoid receptor (Homo sapiens) (UniProt P04150). Nature of the assay: qHTS assay to identify small molecule agonists of the glucocorticoid receptor (GR) signaling pathway (AID 720691; active = well fitted activation curve with a large enough effect in the signal ratio in the repeat runs, not every such curve was filed as active; the % refers to the signal ratio; also: potency is read from the fitted curve at half-maximal effect). A digest of the protocol: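 Compounds in DMSO, alongside positive controls, were added to GR-bla HeLa reporter cells and incubated 18 h at 37 C; GRE-driven beta-lactamase was detected by fluorescence after 2 h with FRET substrate at room temperature.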

Assay [18] is described as follows: qHTS assay for small molecule disruptors of the mitochondrial membrane potential - cell viability (AID 720634; calls by dose curve; also: nearly all actives have a fitted effect of over 20% in size; also: potency is read from the fitted curve at half-maximal effect). Put shortly:
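Viability of HepG2 cells is scored from ATP content by luminescence; cells are exposed to compound for 1 hr at 37 C and 5% CO2, then dosed with m-MPI dye before the CellTiter-Glo reagent.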

The nature of assay [19]: qHTS assay to test for compound auto fluorescence at 590 nm (red) in HEK293 cells (AID 720679). A digest of the protocol: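 Using HEK293 cells at 2,000 per well, the screen added 23 nL of each compound after cell attachment and incubated overnight (37C, 5% CO2). The plate reader then captured red-label fluorescence, Ex/Em 540/590nm.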
Assay [20] deals with Glucocorticoid receptor (Homo sapiens) (UniProt P04150). Nature of the assay: qHTS assay to identify small molecule antagonists of the glucocorticoid receptor (GR) signaling pathway (AID 720692; active = well fitted inhibition curve with a large enough effect in the signal ratio in the repeat runs, not every such curve was filed as active; the % refers to the signal ratio; also: potency is read from the fitted curve at half-maximal effect). A digest of the protocol:
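In a 1536-well cell format, compounds were added 4 h after seeding GR-bla HeLa cells, together with dexamethasone at 5 nM final; reporter activity was measured by FRET-substrate fluorescence following 18 h at 37 C.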

Sequence of Glucocorticoid receptor (Homo sapiens) (P04150 whole entry, looked up): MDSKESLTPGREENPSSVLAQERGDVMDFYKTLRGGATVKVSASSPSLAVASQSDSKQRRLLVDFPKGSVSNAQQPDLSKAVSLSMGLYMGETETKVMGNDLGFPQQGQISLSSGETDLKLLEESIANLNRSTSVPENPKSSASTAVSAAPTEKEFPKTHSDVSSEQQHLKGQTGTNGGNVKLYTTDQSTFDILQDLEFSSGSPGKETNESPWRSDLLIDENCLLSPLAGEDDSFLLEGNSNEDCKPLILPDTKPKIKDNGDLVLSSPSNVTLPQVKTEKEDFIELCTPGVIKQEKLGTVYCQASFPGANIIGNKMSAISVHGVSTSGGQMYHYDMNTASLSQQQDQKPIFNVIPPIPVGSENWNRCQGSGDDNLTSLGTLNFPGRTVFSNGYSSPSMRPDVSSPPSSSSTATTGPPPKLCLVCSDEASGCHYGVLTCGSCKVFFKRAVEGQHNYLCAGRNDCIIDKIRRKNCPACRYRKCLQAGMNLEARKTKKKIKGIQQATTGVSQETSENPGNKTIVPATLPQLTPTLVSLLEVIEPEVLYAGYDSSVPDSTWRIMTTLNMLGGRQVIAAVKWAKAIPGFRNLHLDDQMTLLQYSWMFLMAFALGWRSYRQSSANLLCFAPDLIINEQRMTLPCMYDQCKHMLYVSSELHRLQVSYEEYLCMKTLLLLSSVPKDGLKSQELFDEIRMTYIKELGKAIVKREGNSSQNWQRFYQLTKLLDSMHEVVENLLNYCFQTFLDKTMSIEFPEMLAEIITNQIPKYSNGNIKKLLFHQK

`CCOC(=O)C1(c2ccccc2)CCN(CCC(C#N)(c2ccccc2)c2ccccc2)CC1`: the Potency in assay [1] was 3.76 µM (active) and 26.6 µM (active); in assay [3], 1.88 µM (active) and 9.44 µM (active); in assay [5], 13.3 µM (active) and 26.6 µM (active); in assay [17], 60 µM (active). The Potency result in assay [2], in assay [4], in assay [8], in assay [10], in assay [14] and in assay [16] was “inactive” throughout. The molecule was classed as inactive in [6], in assay [7], in [9], in [11], in [12] and in [13]. In addition, the outcome in assay [15] was inactive.

`CCOC(=O)CC(=O)CCl`: in assay [1], the Potency was 68.6 µM (active). Besides, the Potency entry in [18], in [8], in assay [10], in assay [14], in [16] and in [17] was “inactive” throughout. In addition, the call in assay [6], in [7], in [19], in assay [9], in [11] and in assay [12] was inactive. Also, the molecule was called inactive in [15].

In the case of `Clc1ccc(C(c2ccccc2Cl)C(Cl)(Cl)Cl)cc1` (centres undefined), the Potency was 69 µM (active) in assay [1]; 54.8 µM (active) and 40.2 µM (active) in assay [3]; 22 µM (active) and 20.3 µM (active) in [20]. The Potency entry in assay [2], in assay [4], in assay [8], in assay [10], in assay [14] and in [16] was “inactive” throughout. Further, the molecule was classed as inactive in assay [6], in assay [7], in assay [19], in assay [9], in assay [11] and in [12]. The outcome in assay [13] and in assay [15] was inactive.

On to `CCC[CH2][Sn]([CH2]CCC)([CH2]CCC)[O]C(=O)c1ccccc1`, for which the Potency entry in assay [2], in [8], in [10], in assay [14] and in assay [16] was “inactive” throughout. Moreover, the Potency in assay [3] is 611 nM (active); in assay [4], 1.22 µM (active); in [18] it was 2.17 µM (active); in assay [5], 77 nM (active). Further, the outcome in [6], in assay [7], in [19], in assay [9], in [11] and in assay [12] was inactive. Further, the call in assay [13] and in [15] was inactive.

In the case of `O=c1ssc(Cl)c1Cl`, the Potency result in [2], in assay [8], in assay [10], in assay [14], in assay [16] and in assay [17] was “inactive” each time. Also, the Potency is 54500 nM (active) in [3], 61.1 µM (active) in [4], 61.1 µM (active) in assay [18] and 30600 nM (active) in assay [5]. The call in assay [6], in [7], in assay [19], in [9], in assay [11] and in [12] was inactive. Also, the result in assay [13] and in assay [15] was inactive.

In the case of `CSCCCN=C=S`, the Potency in [1] and in assay [4] was 54.5 µM (active) each time. Moreover, the Potency entry in [18], in assay [8], in assay [10] and in assay [16] was “inactive” throughout. For the same molecule, the call in assay [6], in assay [7], in assay [19], in assay [9], in assay [11] and in assay [12] was inactive. The molecule was classed as inactive in assay [13] and in [15].

Take `C[C@H]1O[C@@H](O[C@H]2[C@@H](O)C[C@H](O[C@H]3[C@@H](O)C[C@H](O[C@H]4CC[C@@]5(C)[C@H](CC[C@@H]6[C@@H]5CC[C@]5(C)[C@@H](C7=CC(=O)OC7)CC[C@]65O)C4)O[C@@H]3C)O[C@@H]2C)C[C@H](O)[C@@H]1O`: the Potency result in assay [2], in assay [18], in assay [8], in assay [10], in [14] and in assay [16] was “inactive” each time. In addition, the Potency in [3] is 47.3 nM (active) and 12.3 nM (active); in assay [4] it was 53.1 nM (active) and 30.8 nM (active); in assay [5], 119 nM (active) and 97.5 nM (active). Moreover, the molecule was called inactive in assay [6], in assay [7], in [19], in [9], in [11] and in assay [12]. Further, the molecule was called inactive in assay [13] and in assay [15].
